According to PubChem BioAssay AID1159580 (chemical genetic matrix, 2015):
Where “and” joins values, the source holds several entries; their conditions need not be identical. Identical values can stand only once. Among all 5,500 compounds or so, about 2,000 (36%) were called active. About 18% were inconclusive and are not listed. Rule as the data show it: active = normalized growth mostly below about 0.91 (no sharp cut-off); inconclusive = no clear call, values can overlap the other calls; inactive = mostly above about 0.92. Some of the results follow.

Experiment: chemical genetic growth profiling, strain panel (AID 1159580);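 also: tested at 20 µM; growth read once vehicle control cultures reached saturation at 30 °C; 1 = growth at the plate median or of vehicle wells; lower values mean less growth of the strain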
Conditions: S. cerevisiae deletion strains, growth OD

Measured: normalized growth

COc1c2ccoc2c(OC)c2oc(=O)ccc12
inactive: locus YAL013W, strain DEP1, hits give low values 0.978 | locus YAL021C, strain ccr4, hits give low values 0.94 | locus YAL026C, strain drs2, hits give low values 0.953 | locus YAL030W, strain snc1, hits give low values 0.978 | locus YBL061C, strain skt5, hits give low values 0.974 | locus YBR009C, strain hhf1, hits give low values 0.923 | locus YBR021W, strain FUR4, hits give low values 0.901 | locus YBR171W, strain sec66, hits give low values 0.975 | locus YBR229C, strain ROT2, hits give low values 0.945 | locus YBR231C, strain swc5, hits give low values 0.966 | locus YBR279W, strain paf1, hits give low values 0.939 | locus YCL011C, strain gbp2, hits give low values 0.934 | locus YCL029C, strain bik1, hits give low values 0.965 | locus YCL061C, strain MRC1, hits give low values 0.944 | locus YCL069W, strain vba3, hits give low values 0.979 | locus YCR088W, strain abp1, hits give low values 0.997 | locus YDL005C, strain med2, hits give low values 0.989 | locus YDL035C, strain GPR1, hits give low values 0.929 | locus YDL040C, strain nat1, hits give low values 0.996 | locus YDL074C, strain BRE1, hits give low values 0.934 | locus YDL101C, strain DUN1, hits give low values 0.959 | locus YDL134C, strain PPH21, hits give low values 0.983 | locus YDL185W, strain tfp1, hits give low values 0.941 | locus YDR001C, strain nth1, hits give low values 0.97 | locus YDR069C, strain doa4, hits give low values 0.982 | locus YDR137W, strain rgp1, hits give low values 0.991 | locus YDR150W, strain NUM1, hits give low values 0.991 | locus YDR159W, strain sac3, hits give low values 1.02 | locus YDR162C, strain NBP2, hits give low values 0.884 | locus YDR297W, strain sur2, hits give low values 0.978 | locus YDR318W, strain mcm21, hits give low values 0.966 | locus YDR334W, strain swr1, hits give low values 0.938 | locus YDR388W, hits give low values 0.966 | locus YDR502C, strain sam2, hits give low values 0.97 | locus YEL003W, strain gim4, hits give low values 0.949 | locus YEL037C, strain rad23, hits give low values 0.976 | locus YEL061C, strain CIN8 (second series), hits give low values 0.972 | locus YEL061C, strain CIN8, hits give low values 0.977 | locus YER016W, strain bim1, hits give low values 0.99 | locus YER110C, hits give low values 0.96 | locus YER111C, strain swi4, hits give low values 0.987 | locus YER155C, strain BEM2, hits give low values 1.01 | locus YER167W, strain BCK2, hits give low values 0.97 | locus YFR010W, strain ubp6, hits give low values 0.968 | locus YGL078C, strain dbp3, hits give low values 0.987 | locus YGL086W, strain mad1, hits give low values 0.969 | locus YGL167C, strain pmr1, hits give low values 0.964 | locus YGL173C, strain kem1, hits give low values 0.979 | locus YGL227W, strain vid30, hits give low values 0.997 | locus YGL240W, strain doc1, hits give low values 0.969 | locus YGL248W, strain PDE1, hits give low values 0.96 | locus YGL253W, strain hxk2, hits give low values 0.959 | locus YGR078C, strain PAC10, hits give low values 0.962 | locus YGR135W, strain pre9, hits give low values 0.999 | locus YGR252W, strain gcn5, hits give low values 0.91 | locus YHR013C, strain ard1, hits give low values 0.912 | locus YHR027C, strain rpn1, hits give low values 0.959 | locus YHR030C, strain SLT2, hits give low values 0.99 and 0.993 | locus YHR079C, strain IRE1 (second series), hits give low values 0.983 | locus YHR079C, strain IRE1, hits give low values 0.989 | locus YHR094C, strain hxt1, hits give low values 0.98 | locus YHR129C, strain ARP1, hits give low values 0.981 | locus YHR142W, strain chs7, hits give low values 0.882 | locus YHR200W, strain rpn10, hits give low values 0.936 | locus YIL066C, strain RNR3, hits give low values 0.946 | locus YIL073C, strain SPO22, hits give low values 0.954 | locus YIL125W, strain kgd1, hits give low values 0.984 | locus YIR030C, strain dcg1, hits give low values 0.979 | locus YJL092W, strain hpr5, hits give low values 0.964 | locus YJL095W, strain BCK1 (second series), hits give low values 0.969 | locus YJL095W, strain BCK1, hits give low values 0.913 and 0.989 | locus YJL115W, strain asf1, hits give low values 0.959 | locus YJL129C, strain trk1, hits give low values 1.02 | locus YJL134W, strain LCB3, hits give low values 0.983 | locus YJL154C, strain vps35, hits give low values 0.983 | locus YJL166W, strain qcr8, hits give low values 0.96 | locus YJL168C, strain set2, hits give low values 0.989 | locus YJL187C, strain SWE1 (second series), hits give low values 0.959 | locus YJL187C, strain SWE1, hits give low values 0.951 | locus YJR066W, strain TOR1, hits give low values 0.939 | locus YJR075W, strain HOC1, hits give low values 0.964 | locus YKL009W, strain mrt4, hits give low values 0.956 | locus YKL068W, hits give low values 0.996 | locus YKL085W, strain MDH1 (second series), hits give low values 0.987 | locus YKL085W, strain MDH1, hits give low values 0.987 | locus YKL160W, strain elf1, hits give low values 0.933 | locus YKL190W, strain CNB1, hits give low values 0.985 | locus YKR001C, strain vps1, hits give low values 0.905 | locus YKR026C, strain gcn3, hits give low values 0.99 | locus YKR091W, strain srl3, hits give low values 0.991 | locus YLL001W, strain dnm1, hits give low values 0.909 | locus YLL026W, hits give low values 0.979 | locus YLL041C, strain sdh2, hits give low values 0.981 | locus YLR027C, strain aat2, hits give low values 0.975 | locus YLR039C, strain RIC1, hits give low values 0.964 | locus YLR058C, strain SHM2, hits give low values 0.959 | locus YLR102C, strain apc9, hits give low values 0.979 | locus YLR113W, strain HOG1, hits give low values 1.05 | locus YLR221C, strain rsa3, hits give low values 0.983 | locus YLR262C, strain YPT6 (second series), hits give low values 0.969 | locus YLR262C, strain YPT6, hits give low values 1.05 | locus YLR268W, strain sec22, hits give low values 0.921 | locus YLR320W, strain mms22, hits give low values 0.945 | locus YLR330W, strain CHS5, hits give low values 0.963 | locus YLR342W, strain FKS1, hits give low values 0.99 | locus YLR357W, strain rsc2, hits give low values 1.06 | locus YLR370C, strain arc18, hits give low values 0.988 | locus YLR384C, strain iki3, hits give low values 0.991 | locus YLR418C, strain cdc73, hits give low values 0.932 | locus YML016C, strain PPZ1, hits give low values 0.948 | locus YML032C, strain rad52, hits give low values 0.951 | locus YML124C, strain tub3, hits give low values 0.974 | locus YMR058W, strain fet3, hits give low values 0.921 | locus YMR078C, strain ctf18, hits give low values 0.969 | locus YMR125W, strain sto1, hits give low values 0.994 | locus YMR129W, hits give low values 0.986 | locus YMR205C, strain PFK2, hits give low values 0.913 | locus YMR223W, strain ubp8, hits give low values 0.974 | locus YMR231W, strain pep5, hits give low values 0.991 | locus YMR263W, strain SAP30, hits give low values 0.973 | locus YMR307W, strain GAS1, hits give low values 0.956 | locus YNL067W, strain RPL9B, hits give low values 0.999 | locus YNL128W, strain TEP1, hits give low values 0.932 | locus YNL153C, strain GIM3, hits give low values 0.947 | locus YNL183C, strain NPR1, hits give low values 0.939 | locus YNL209W, strain ssb2, hits give low values 0.958 | locus YNL233W, strain BNI4, hits give low values 0.946 | locus YNL250W, strain rad50, hits give low values 0.988 | locus YNL271C, strain bni1, hits give low values 0.983 | locus YNL298W, strain CLA4, hits give low values 0.929 | locus YNL307C, strain MCK1, hits give low values 0.949 | locus YNL322C, strain KRE1 (second series), hits give low values 0.986 | locus YNR049C, strain mso1, hits give low values 0.993 | locus YNR052C, strain pop2, hits give low values 1 | locus YOL006C, strain TOP1, hits give low values 0.691 | locus YOL012C, strain htz1 0.85 | locus YOL147C, strain pex11, hits give low values 0.984 | locus YOR001W, strain rrp6, hits give low values 0.978 | locus YOR061W, strain CKA2, hits give low values 0.931 | locus YOR069W, strain VPS5, hits give low values 0.994 | locus YOR070C, strain gyp1, hits give low values 0.951 | locus YOR080W, strain dia2, hits give low values 0.992 | locus YOR083W, strain WHI5, hits give low values 0.943 | locus YOR106W, strain vam3, hits give low values 0.875 | locus YOR136W, strain idh2, hits give low values 0.959 | locus YOR144C, strain elg1, hits give low values 0.969 | locus YOR231W, strain MKK1, hits give low values 0.962 | locus YOR265W, strain rbl2, hits give low values 0.979 | locus YOR270C, strain vph1, hits give low values 0.815 | locus YOR290C, strain snf2, hits give low values 0.876 | locus YOR316C, strain cot1, hits give low values 0.948 | locus YPL051W, strain arl3, hits give low values 0.928 | locus YPL055C, strain LGE1, hits give low values 0.868 | locus YPL240C, strain hsp82, hits give low values 0.939 | locus YPL241C, strain CIN2, hits give low values 0.993 | locus YPL256C, strain CLN2, hits give low values 1.08 | locus YPR119W, strain clb2, hits give low values 0.997 | locus YPR141C, strain kar3, hits give low values 0.98 | locus YPR163C, strain tif3, hits give low values 0.948 | locus YPR167C, strain met16, hits give low values 0.983 | strain wtn01, hits give low values 0.91
active: locus YBR023C, strain chs3, hits give low values 0.888 | locus YCL016C, strain dcc1, hits give low values 0.876 | locus YDL192W, strain arf1, hits give low values 0.911 | locus YDR101C, strain arx1, hits give low values 0.904 | locus YDR195W, strain ref2 1.26 [resistant] | locus YDR335W, strain msn5, hits give low values 0.91 | locus YDR392W, strain spt3, hits give low values 0.724 | locus YER015W, strain faa2, hits give low values 0.912 | locus YER155C, strain BEM2 (second series), hits give low values 0.835 | locus YJL164C, strain tpk1, hits give low values 0.912 | locus YLR258W, strain gsy2, hits give low values 0.907 | locus YLR371W, strain rom2, hits give low values 0.84 | locus YML120C, strain ndi1, hits give low values 0.901 | locus YNL071W, strain lat1, hits give low values 0.915 | locus YNL248C, strain rpa49, hits give low values 0.849 | locus YOR184W, strain ser1, hits give low values 0.871 | locus YPL078C, strain atp4, hits give low values 0.882 | locus YPL106C, strain sse1, hits give low values 0.832
